Test results from publication PMC7862700, “An all-to-all approach to the identification of sequence-specific readers for epigenetic DNA modifications on cytosine”.

What was measured:
Assay in all cases: DAPPL (digital affinity profiling via proximity ligation, sequencing); 10 mM Tris-HCl pH 7.5, 50 mM NaCl, 1 mM DTT, 4% glycerol, room temperature, 30 min; GST-TFs on glutathione beads, 16-mer random dsDNA library, 0.1% formaldehyde crosslink after washing; high values mean tight binding
FLI1 = biological target: T1, FLI1 (Homo sapiens, UniProt Q01543 1-452); details: protein: recombinant; tags: N-terminal GST; dsDNA, one strand shown
T1 sequence: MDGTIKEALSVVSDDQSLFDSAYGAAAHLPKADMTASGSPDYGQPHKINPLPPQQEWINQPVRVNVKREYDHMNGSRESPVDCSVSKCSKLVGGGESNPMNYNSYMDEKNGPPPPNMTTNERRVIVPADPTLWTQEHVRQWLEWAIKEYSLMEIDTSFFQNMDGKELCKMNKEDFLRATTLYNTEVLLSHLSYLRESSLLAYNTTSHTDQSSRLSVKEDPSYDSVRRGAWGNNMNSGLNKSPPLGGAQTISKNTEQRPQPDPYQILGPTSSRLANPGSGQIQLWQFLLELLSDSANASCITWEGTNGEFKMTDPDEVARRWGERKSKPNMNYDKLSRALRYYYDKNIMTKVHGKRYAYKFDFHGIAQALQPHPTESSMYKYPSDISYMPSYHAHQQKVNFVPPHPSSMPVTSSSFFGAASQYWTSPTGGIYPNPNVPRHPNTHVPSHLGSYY
Summary of the method: (§1)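 Pools of DNA-barcoded human transcription factors, expressed in yeast as GST fusions on glutathione beads and combined with a tag-only sample, were incubated with 200 nmole of a 16-mer random double-stranded DNA library. Incubation took 30 min at room temperature in Tris/NaCl/DTT/glycerol buffer and was followed by washing, 0.1% formaldehyde crosslinking, proximity ligation (BsaI/T4 ligase, 1 h, 37 °C), PCR amplification and sequencing on an Illumina NextSeq500. Binding signal is the ratio of a hexamer's read frequency for a factor to its frequency for the tag-only sample.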

ELK1 = biological target: T2, ELK1 (Homo sapiens, UniProt P19419 1-428); details: protein: recombinant; tags: N-terminal GST; dsDNA, one strand shown
T2 sequence: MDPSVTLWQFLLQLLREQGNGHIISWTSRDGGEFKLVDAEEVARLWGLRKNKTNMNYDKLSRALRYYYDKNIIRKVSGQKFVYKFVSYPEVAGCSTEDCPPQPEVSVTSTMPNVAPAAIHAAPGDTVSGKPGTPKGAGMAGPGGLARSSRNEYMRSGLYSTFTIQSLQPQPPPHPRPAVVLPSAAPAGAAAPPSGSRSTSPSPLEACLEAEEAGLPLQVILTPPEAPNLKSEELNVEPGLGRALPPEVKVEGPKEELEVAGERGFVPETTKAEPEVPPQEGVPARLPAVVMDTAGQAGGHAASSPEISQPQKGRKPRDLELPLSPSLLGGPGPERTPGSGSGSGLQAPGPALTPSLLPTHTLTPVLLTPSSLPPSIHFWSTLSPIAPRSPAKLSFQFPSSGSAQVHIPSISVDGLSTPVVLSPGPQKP
Summary of the method: as §1

GABPA = biological target: T3, GABPA (Homo sapiens, UniProt Q06546 1-454); details: protein: recombinant; tags: N-terminal GST; dsDNA, one strand shown
T3 sequence: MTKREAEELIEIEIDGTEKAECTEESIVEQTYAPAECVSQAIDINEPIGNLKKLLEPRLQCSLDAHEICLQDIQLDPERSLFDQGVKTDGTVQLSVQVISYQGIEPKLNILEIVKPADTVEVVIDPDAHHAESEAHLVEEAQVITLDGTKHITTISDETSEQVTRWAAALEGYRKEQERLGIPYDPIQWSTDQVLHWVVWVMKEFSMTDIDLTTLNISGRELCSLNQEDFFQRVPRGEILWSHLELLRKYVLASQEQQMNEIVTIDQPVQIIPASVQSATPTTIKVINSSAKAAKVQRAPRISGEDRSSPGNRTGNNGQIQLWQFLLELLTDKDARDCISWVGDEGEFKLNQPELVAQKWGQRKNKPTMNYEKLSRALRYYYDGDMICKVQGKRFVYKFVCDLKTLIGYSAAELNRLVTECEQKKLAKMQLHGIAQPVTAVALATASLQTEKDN
Summary of the method: as §1

ERG = biological target: T4, ERG (Homo sapiens, UniProt P11308 1-479); details: protein: recombinant; tags: N-terminal GST; dsDNA, one strand shown
T4 sequence: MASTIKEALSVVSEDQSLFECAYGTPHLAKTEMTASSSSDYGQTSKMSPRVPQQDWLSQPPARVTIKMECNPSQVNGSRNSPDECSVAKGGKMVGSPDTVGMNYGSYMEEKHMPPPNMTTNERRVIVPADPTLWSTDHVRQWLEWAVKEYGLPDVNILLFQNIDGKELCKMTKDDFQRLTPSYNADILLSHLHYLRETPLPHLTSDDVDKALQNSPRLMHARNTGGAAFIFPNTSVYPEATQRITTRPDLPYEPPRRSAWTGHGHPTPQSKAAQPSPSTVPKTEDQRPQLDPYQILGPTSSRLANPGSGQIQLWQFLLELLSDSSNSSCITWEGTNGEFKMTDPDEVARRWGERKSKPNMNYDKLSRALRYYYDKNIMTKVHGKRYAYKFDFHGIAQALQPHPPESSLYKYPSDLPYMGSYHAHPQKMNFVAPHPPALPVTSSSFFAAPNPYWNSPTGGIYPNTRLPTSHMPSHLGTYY
Summary of the method: as §1

ELF1 = ELF1 (Homo sapiens, UniProt P32519 1-619); details: protein: recombinant; tags: N-terminal GST; dsDNA, one strand shown
ELF1, sequence (P32519 whole entry): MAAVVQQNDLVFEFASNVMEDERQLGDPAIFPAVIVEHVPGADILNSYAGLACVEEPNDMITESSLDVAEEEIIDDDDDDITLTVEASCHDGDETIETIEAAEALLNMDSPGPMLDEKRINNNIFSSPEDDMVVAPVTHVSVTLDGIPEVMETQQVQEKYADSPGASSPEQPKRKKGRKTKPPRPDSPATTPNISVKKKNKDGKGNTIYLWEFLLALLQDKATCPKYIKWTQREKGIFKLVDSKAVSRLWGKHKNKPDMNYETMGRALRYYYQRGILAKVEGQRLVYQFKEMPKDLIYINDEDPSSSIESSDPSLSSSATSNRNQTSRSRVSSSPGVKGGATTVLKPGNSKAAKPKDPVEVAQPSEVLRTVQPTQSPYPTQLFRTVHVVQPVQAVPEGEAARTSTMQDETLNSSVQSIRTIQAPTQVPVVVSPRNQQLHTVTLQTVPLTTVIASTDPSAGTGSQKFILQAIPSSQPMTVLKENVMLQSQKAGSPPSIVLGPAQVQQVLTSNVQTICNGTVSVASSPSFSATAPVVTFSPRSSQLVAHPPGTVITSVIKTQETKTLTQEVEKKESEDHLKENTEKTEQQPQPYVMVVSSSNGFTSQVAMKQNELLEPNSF
Summary of the method: as §1

EHF = biological target: T5, EHF (Homo sapiens, UniProt Q9NZC4 1-300); details: protein: recombinant; tags: N-terminal GST; dsDNA, one strand shown
T5 sequence: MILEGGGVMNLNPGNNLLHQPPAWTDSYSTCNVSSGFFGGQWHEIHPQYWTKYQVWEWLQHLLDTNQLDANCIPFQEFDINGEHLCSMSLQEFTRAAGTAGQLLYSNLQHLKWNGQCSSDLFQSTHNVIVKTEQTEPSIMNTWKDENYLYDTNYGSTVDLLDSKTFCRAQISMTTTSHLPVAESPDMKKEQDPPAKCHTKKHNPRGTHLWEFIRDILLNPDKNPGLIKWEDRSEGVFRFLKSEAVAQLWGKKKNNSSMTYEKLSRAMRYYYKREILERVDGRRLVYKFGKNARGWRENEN
Summary of the method: as §1

SPI1 = SPI1 (Homo sapiens, UniProt P17947 1-270); details: protein: recombinant; tags: N-terminal GST; dsDNA, one strand shown
Summary of the method: as §1

SPIB = SPIB (Homo sapiens, UniProt Q01892 1-262); details: protein: recombinant; tags: N-terminal GST; dsDNA, one strand shown
SPIB, sequence (Q01892 whole entry): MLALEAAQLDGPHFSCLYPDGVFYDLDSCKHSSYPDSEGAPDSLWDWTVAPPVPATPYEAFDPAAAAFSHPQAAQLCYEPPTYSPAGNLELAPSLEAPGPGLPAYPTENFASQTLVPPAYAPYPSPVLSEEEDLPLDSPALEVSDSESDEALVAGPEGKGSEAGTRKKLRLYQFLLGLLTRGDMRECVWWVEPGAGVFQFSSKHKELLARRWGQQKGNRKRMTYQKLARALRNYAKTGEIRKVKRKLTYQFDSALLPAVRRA
Summary of the method: as §1

ELK3 = biological target: T6, ELK3 (Homo sapiens, UniProt P41970 1-407); details: protein: recombinant; tags: N-terminal GST; dsDNA, one strand shown
T6 sequence: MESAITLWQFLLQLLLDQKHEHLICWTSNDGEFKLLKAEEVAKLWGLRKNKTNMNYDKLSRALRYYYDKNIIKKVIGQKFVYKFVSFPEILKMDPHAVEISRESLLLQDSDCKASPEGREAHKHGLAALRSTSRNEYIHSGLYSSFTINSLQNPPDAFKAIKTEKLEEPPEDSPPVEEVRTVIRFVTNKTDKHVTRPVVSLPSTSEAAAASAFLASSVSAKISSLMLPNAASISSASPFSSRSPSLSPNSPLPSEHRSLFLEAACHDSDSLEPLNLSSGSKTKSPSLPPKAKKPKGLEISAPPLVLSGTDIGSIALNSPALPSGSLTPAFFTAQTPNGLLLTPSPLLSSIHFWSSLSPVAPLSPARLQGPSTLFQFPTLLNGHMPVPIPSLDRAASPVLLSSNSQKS
Summary of the method: as §1

FEV = biological target: T7, FEV (Homo sapiens, UniProt Q99581 1-238); details: protein: recombinant; tags: N-terminal GST; dsDNA, one strand shown
T7 sequence: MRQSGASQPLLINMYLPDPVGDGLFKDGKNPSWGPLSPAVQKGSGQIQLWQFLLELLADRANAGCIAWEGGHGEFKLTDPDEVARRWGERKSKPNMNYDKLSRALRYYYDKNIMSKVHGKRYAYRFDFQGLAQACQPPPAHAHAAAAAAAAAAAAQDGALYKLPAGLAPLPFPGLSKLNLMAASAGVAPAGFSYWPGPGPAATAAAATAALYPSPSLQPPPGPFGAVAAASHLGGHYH
Summary of the method: as §1

ETV5 = ETV5 (Homo sapiens, UniProt P41161 1-510); details: protein: recombinant; tags: N-terminal GST; dsDNA, one strand shown
ETV5, sequence (P41161 whole entry): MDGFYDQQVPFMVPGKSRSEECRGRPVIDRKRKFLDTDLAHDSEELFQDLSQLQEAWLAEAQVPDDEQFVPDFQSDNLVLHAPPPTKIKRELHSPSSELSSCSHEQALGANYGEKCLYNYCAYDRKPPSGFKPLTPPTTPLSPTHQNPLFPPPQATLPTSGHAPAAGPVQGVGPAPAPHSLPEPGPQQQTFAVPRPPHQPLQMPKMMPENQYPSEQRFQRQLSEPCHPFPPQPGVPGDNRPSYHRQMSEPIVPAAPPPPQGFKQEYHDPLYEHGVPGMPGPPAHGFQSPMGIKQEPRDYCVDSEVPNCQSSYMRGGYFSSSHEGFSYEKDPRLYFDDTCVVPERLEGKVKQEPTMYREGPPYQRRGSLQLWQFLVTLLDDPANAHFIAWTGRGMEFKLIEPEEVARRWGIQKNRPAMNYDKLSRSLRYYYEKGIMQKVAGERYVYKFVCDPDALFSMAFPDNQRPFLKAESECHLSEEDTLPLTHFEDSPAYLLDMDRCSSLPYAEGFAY
Summary of the method: as §1

HSF1 = HSF1 (Homo sapiens, UniProt Q00613 1-529); details: protein: recombinant; tags: N-terminal GST; chain copies: 3; dsDNA, one strand shown
HSF1, sequence (Q00613 whole entry): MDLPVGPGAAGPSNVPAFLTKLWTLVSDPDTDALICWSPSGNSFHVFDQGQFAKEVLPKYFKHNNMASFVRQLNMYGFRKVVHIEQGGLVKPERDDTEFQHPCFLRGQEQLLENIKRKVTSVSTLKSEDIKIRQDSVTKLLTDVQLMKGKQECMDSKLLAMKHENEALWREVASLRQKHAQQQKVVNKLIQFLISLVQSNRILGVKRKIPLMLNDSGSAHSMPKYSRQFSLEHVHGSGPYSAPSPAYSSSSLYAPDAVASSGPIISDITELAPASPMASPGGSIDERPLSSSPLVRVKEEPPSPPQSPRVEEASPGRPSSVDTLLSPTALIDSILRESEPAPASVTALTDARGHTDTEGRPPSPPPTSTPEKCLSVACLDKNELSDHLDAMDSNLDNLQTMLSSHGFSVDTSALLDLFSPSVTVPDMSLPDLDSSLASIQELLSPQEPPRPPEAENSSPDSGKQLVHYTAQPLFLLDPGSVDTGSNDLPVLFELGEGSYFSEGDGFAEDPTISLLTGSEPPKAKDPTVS
Summary of the method: as §1

SPIC = biological target: T8, SPIC (Homo sapiens, UniProt Q8N5J4 1-248); details: protein: recombinant; tags: N-terminal GST; dsDNA, one strand shown
T8 sequence: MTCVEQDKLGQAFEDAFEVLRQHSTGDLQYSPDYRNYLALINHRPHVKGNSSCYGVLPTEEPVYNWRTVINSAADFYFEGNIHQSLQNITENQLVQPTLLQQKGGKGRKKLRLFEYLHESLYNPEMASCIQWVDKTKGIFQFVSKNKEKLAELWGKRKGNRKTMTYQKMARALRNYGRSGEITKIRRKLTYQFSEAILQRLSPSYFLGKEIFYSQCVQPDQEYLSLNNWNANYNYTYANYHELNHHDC
Summary of the method: as §1

ELF4 = ELF4 (Homo sapiens, UniProt Q99607 1-663); details: protein: recombinant; tags: N-terminal GST; dsDNA, one strand shown
ELF4, sequence (Q99607 whole entry): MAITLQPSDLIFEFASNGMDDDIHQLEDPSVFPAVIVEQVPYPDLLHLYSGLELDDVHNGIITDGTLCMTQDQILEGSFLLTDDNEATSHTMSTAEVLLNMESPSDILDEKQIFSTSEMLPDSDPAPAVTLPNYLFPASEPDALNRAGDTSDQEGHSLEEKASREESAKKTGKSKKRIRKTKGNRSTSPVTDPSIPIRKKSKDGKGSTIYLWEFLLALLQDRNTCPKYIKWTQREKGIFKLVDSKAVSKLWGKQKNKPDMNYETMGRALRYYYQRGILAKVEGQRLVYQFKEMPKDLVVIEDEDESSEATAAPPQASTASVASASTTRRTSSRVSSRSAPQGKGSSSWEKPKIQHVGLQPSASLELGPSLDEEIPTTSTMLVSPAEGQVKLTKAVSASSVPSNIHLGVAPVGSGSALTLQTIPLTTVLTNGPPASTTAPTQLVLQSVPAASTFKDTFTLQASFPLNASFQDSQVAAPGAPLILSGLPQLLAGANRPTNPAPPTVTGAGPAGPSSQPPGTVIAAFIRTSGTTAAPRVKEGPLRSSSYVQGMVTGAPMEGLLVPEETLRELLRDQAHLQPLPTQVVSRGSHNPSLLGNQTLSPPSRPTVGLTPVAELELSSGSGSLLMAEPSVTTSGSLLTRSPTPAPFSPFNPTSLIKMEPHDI
Summary of the method: as §1

ELK4 = biological target: T9, ELK4 (Homo sapiens, UniProt P28324-2 1-405); details: protein: recombinant; tags: N-terminal GST; dsDNA, one strand shown
T9 sequence: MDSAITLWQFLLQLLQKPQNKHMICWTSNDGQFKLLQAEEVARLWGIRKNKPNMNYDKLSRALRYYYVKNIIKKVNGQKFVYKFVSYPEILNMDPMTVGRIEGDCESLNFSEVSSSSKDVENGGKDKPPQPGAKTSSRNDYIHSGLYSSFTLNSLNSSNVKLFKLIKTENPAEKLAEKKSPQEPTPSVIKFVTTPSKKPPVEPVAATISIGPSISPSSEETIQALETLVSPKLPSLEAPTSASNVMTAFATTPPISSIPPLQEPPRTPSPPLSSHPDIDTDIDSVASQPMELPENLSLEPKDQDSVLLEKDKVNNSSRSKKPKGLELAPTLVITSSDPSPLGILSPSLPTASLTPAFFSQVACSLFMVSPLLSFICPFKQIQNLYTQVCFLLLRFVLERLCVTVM
Summary of the method: as §1

ETV2 = biological target: T10, ETV2 (Homo sapiens, UniProt O00321 1-342); details: protein: recombinant; tags: N-terminal GST; dsDNA, one strand shown
T10 sequence: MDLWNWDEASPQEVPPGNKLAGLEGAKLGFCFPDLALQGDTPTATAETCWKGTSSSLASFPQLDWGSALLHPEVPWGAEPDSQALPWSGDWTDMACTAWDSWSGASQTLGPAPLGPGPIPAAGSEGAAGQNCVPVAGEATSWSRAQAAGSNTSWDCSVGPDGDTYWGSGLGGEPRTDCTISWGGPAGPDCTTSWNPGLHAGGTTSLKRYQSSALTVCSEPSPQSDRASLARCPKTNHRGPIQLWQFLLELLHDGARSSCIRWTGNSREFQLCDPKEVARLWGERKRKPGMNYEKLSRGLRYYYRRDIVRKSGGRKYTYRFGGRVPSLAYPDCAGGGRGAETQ
Summary of the method: as §1

ELF3 = biological target: T11, ELF3 (Homo sapiens, UniProt P78545 1-371); details: protein: recombinant; tags: N-terminal GST; dsDNA, one strand shown
T11 sequence: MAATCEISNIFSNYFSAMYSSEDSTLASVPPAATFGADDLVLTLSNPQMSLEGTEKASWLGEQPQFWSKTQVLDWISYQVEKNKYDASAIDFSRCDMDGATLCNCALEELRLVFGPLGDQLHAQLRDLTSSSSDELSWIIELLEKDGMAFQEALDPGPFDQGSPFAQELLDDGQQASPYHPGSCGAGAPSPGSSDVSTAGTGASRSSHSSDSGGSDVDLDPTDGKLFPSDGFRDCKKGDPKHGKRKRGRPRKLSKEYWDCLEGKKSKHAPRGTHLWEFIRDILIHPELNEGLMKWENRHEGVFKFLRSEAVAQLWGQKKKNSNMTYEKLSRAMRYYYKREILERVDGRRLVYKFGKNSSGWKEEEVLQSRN
Summary of the method: as §1

CRX = CRX (Homo sapiens, UniProt O43186 1-299); details: protein: recombinant; tags: N-terminal GST; dsDNA, one strand shown
CRX, sequence (O43186 whole entry): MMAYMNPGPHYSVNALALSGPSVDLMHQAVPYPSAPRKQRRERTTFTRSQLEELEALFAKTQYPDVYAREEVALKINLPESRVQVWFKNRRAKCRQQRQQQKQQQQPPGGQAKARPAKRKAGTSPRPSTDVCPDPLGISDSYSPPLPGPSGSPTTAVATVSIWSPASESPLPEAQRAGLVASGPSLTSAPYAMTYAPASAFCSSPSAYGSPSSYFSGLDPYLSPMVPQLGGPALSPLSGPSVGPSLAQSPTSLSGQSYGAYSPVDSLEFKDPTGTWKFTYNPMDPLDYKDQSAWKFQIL
Summary of the method: as §1

ETV1 = ETV1 (Homo sapiens, UniProt P50549 1-477); details: protein: recombinant; tags: N-terminal GST; dsDNA, one strand shown
ETV1, sequence (P50549 whole entry): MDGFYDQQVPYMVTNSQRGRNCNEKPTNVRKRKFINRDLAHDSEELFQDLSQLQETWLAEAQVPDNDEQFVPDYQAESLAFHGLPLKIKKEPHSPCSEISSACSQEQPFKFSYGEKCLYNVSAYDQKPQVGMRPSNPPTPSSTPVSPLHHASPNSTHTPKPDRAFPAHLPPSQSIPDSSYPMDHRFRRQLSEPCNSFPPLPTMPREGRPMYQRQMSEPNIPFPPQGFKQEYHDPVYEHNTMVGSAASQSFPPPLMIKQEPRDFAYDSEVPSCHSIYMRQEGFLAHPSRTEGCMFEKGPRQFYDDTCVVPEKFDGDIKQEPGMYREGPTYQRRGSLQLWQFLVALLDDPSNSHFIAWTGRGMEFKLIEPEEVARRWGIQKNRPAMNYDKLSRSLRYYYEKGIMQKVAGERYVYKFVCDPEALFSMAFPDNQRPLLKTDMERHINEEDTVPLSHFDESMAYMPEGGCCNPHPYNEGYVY
Summary of the method: as §1

Which results are given for CTATTT?
binding signal (FLI1): 1.7 fold enrichment (6-mer frequency, TF over GST control); binding signal (ELK1): 1.67 fold enrichment (6-mer frequency, TF over GST control); binding signal (GABPA): 1.74 fold enrichment (6-mer frequency, TF over GST control); binding signal (ERG): 1.77 fold enrichment (6-mer frequency, TF over GST control); binding signal (ELF1): 1.58 fold enrichment (6-mer frequency, TF over GST control); binding signal (EHF): 1.85 fold enrichment (6-mer frequency, TF over GST control); binding signal (SPI1): 1.76 fold enrichment (6-mer frequency, TF over GST control); binding signal (SPIB): 1.81 fold enrichment (6-mer frequency, TF over GST control); binding signal (ELK3): 1.85 fold enrichment (6-mer frequency, TF over GST control); binding signal (FEV): 1.68 fold enrichment (6-mer frequency, TF over GST control); binding signal (ETV5): 1.64 fold enrichment (6-mer frequency, TF over GST control); binding signal (HSF1): 1.45 fold enrichment (6-mer frequency, TF over GST control); binding signal (SPIC): 2.07 fold enrichment (6-mer frequency, TF over GST control); binding signal (ELF4): 1.69 fold enrichment (6-mer frequency, TF over GST control); binding signal (ELK4): 1.88 fold enrichment (6-mer frequency, TF over GST control); binding signal (ETV2): 1.68 fold enrichment (6-mer frequency, TF over GST control); binding signal (ELF3): 2.07 fold enrichment (6-mer frequency, TF over GST control); binding signal (CRX): 1.64 fold enrichment (6-mer frequency, TF over GST control); binding signal (ETV1): 1.74 fold enrichment (6-mer frequency, TF over GST control)
